Screening results from PubChem.
Many of the other results were omitted from the sample, so hits are more common in it than they were.
Shiga toxin inh = inhibitors of Shiga toxin in Vero cells; Vero cells, Shiga toxin protein synthesis inhibition reporter; inhibition, % at 38.7 µM; 9.2% of 290,000 active; AID 2315; in the data active = inhibition mostly above about 28%, no sharp cut-off; inactive = mostly below about 43%
NS1 function inh = inhibitors of influenza NS1 protein function; Potency, µM (series often up to 46.1 µM); 0.4% of 270,000 active; AID 2326; note: actives are rising curves; nearly all actives have a fitted effect of over 50% in size
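A cell-based growth assay was used: compounds that relieve NS1-induced slow growth of budding yeast raise OD600. Assay medium was yeast nitrogen base with ammonium sulphate and -URA supplement, pH 6.0, with 2% galactose.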
CHX counter = affects cycloheximide protein synthesis inhibition readout, counter-screen | cell reporter, cycloheximide protein synthesis inhibition counterscreen | max response, % | AID 2314 | 12% of 300,000 active; in the data active = max response mostly above about 13%, no sharp cut-off; inactive = mostly below about 14%; note: read at 38.3 µM for the half of the compounds with a filed dose
TbPYK inhibitor = inhibitors of Trypanosoma brucei pyruvate kinase | TbPYK enzyme, Kinase-Glo Plus ATP luminescence, 45 min | Potency, µM (series often up to 76.8 µM), hits mostly inhibitors | 0.12% of 410,000 active; active = well fitted curve in the direction sought with a large enough effect; inconclusive = small, poorly fitted or top-dose-only effect, or another doubt; inactive = no such curve, though single readings can be large; an effect the other way counts as inactive or inconclusive; note: nearly all actives have a fitted effect of over 50% in size
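Assay buffer: 50 mM TEA pH 7.2, 100 mM KCl, 10 mM MgCl2, 0.05% BSA, 0.01% Tween-20. Pyruvate kinase from T. brucei plus substrate met compound, then ADP (130 uM final). Luminescence was read post 45 min RT.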
SARS PLpro yeast = inhibitors of SARS-CoV papain-like protease in yeast; Potency, µM (top dose mostly 32.9 µM), actives largely listed as activators; 0.19% of 330,000 active; S. cerevisiae expressing SARS-CoV PLpro, growth rescue; note: nearly all actives have a fitted effect of over 55% in size
LmPK inh = LmPK (Leishmania mexicana) enzyme inhibition | purified LmPK, Kinase-Glo ATP luminescence, 1 h | Potency, µM (highest dose often 57.5 µM), most hits filed as inhibitors | 0.37% of 290,000 active; active = well fitted curve in the direction sought with a large enough effect; inconclusive = small, poorly fitted or top-dose-only effect, or another doubt; inactive = no such curve, though single readings can be large; an effect the other way counts as inactive or inconclusive
Target sequence (Q27686 whole entry, looked up): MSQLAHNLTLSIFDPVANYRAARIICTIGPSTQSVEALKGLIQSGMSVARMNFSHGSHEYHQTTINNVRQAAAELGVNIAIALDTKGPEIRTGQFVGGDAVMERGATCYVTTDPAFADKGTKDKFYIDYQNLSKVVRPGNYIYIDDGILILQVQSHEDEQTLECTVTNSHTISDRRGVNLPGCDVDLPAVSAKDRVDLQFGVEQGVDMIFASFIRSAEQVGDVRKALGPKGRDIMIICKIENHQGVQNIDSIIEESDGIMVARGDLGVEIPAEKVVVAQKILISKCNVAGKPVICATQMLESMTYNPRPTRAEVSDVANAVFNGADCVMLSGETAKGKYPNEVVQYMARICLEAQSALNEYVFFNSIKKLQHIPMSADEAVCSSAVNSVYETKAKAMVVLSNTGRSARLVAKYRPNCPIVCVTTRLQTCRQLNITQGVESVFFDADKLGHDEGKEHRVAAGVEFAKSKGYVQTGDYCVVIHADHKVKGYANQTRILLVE
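Kinase-Glo luminescence read after 1 h RT reaction of 0.1 nM LmPK with 0.5 mM PEP and 0.1 mM ADP. Activity scaled between uninhibited and enzyme-free controls.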
Of the large screens only hits and unclear results are named; the others gave an inactive call. Unless noted, calls come from the whole dose curve.

Brc1ccc(NCc2cccc3ccccc23)nc1	CHX counter 27 (no result: TbPYK inhibitor)
CCCCCc1nnc(NC(=O)OCCC)s1	CHX counter 14
Cc1ccc(CNC(=O)Cc2ccc(Br)cc2)cc1	none
CN1OC[C@@H]2CN(Cc3ccc(Cl)cc3)[C@H](c3ccc(-n4ccnc4)cc3)C[C@@H]21	none (no result: Shiga toxin inh, NS1 function inh, CHX counter, SARS PLpro yeast, LmPK inh)
O=C1NC(=O)C(=CN2CCc3ccccc32)C(=O)N1	none
Cc1cc(C)c(NC(=O)CN)c(C)c1	none
COc1cc(/C=N/NS(=O)(=O)c2ccc(C)cc2)ccc1OCc1cccc(C(=O)O)c1	Shiga toxin inh 183, CHX counter 54
COc1cc(NC(=O)c2cc(-c3cccs3)on2)cc(OC)c1OC	none
N=C1c2ccccc2CN1CC(=O)c1ccccc1	Shiga toxin inh 40, CHX counter 41
COc1ccc(C(C(=O)NC(C)(C)C)N(C(=O)CCC(=O)Nc2cc(C)on2)c2cccc(C)c2C)cc1 (centres undefined)	none
C=CCn1c(C)cc(C(=O)CSc2ccc(NC(C)=O)cc2)c1C	Shiga toxin inh 114.2, CHX counter 43.3
N/C(=N\OC(=O)c1ccccc1F)c1ccc([N+](=O)[O-])cc1	CHX counter 30
O=S(=O)(Nc1nc2ccccc2nc1NCC1CCCO1)c1ccccc1 (centres undefined)	none
CCOc1ccc(S(=O)(=O)N/N=C2/CC(c3ccccc3)Oc3ccccc32)cc1 (centres undefined)	CHX counter 30
CCOC(=O)N1CCN(C(=O)c2ccc3nc(N4CCCCC4)sc3c2)CC1	CHX counter 14
COc1cccc(-n2nnnc2SCC(=O)NC2CCCCC2)c1	CHX counter 34
CC(=O)c1sc(NC(=O)c2ccc(Br)o2)nc1C	Shiga toxin inh 34.4, CHX counter 37.7
O=C(COC(=O)c1ccco1)NCc1ccccc1Cl	Shiga toxin inh 85.7, CHX counter 32.4, TbPYK inhibitor inconclusive (no result: NS1 function inh)
O=C(CSc1ccc(-c2ccc(F)cc2)nn1)N1CCCCC1	Shiga toxin inh 49, LmPK inh inconclusive
CCCn1c(NC(=O)C2COc3ccccc3O2)nc2ccccc21 (centres undefined)	none
O=C(Nc1ccc(Cl)cc1Cl)c1cc2ccccc2o1	Shiga toxin inh 57, CHX counter 51
Cc1c(NS(=O)(=O)c2ccccc2)cc(C(C)C)c(O)c1S(=O)(=O)c1ccc(Cl)cc1	none (no result: Shiga toxin inh, NS1 function inh, CHX counter, SARS PLpro yeast, LmPK inh)
CCN1C(=S)SC(=O)C1=C1C=C(C)N(Cc2ccco2)C(C)=C1	Shiga toxin inh 96, CHX counter 55
Cc1[nH]c2ccccc2c1N=Nc1c(C)n(C)n(-c2ccccc2)c1=O	none (no result: NS1 function inh)
COC(=O)c1ccc(N=NNc2cccc(Br)c2)cc1	Shiga toxin inh 74, CHX counter 63
COc1ccc(Nc2oc(-c3ccc(OC)cc3)nc2C#N)cc1	Shiga toxin inh 105, CHX counter 50
CC(=O)Nc1cccc(NC(=O)C2(c3cccs3)CCOCC2)c1	none (no result: Shiga toxin inh, NS1 function inh, CHX counter, SARS PLpro yeast, LmPK inh)
CC(C(O)c1ccccc1)N(C)CCOC(c1ccccc1)c1ccccc1 (centres undefined)	none (no result: Shiga toxin inh, NS1 function inh, CHX counter, SARS PLpro yeast, LmPK inh)
O=C(C1CCCN(S(=O)(=O)c2ccc(F)cc2)C1)N1CCCCC1 (centres undefined)	none
Cc1ccc(C(=O)CSc2cc(C)nc(SCC(=O)c3ccccc3)n2)cc1	none
COc1cccc(NC(=O)c2cc3cccc(OC)c3o/c2=N\O)c1	Shiga toxin inh 109, CHX counter 81 (no result: TbPYK inhibitor)
CCOC(=O)N1CCN(S(=O)(=O)c2ccc(C(=O)N(CCN(C)C)c3nc4ccc(Cl)cc4s3)cc2)CC1	Shiga toxin inh 110.2, CHX counter 27.4
O=C(Nc1nc2ccccc2[nH]1)c1ccc(F)cc1	CHX counter 20, LmPK inh 13µM
Cc1ccsc1C(=O)OCc1nc2ccccc2c(=O)[nH]1	Shiga toxin inh 61.1, CHX counter 58.3
CCC1C/C(=C\c2cccnc2)C(=O)/C(=C/c2cccnc2)C1 (centres undefined)	CHX counter 38.4
COc1ccc(C(=O)CSc2ccc(-c3ccco3)nn2)cc1	none
Cc1ccccc1C(=O)Nc1ccccc1C(=O)OCc1cc(=O)n2ccsc2n1	none (no result: Shiga toxin inh, NS1 function inh, CHX counter, SARS PLpro yeast, LmPK inh)
Cc1cc(C)n(-c2nc(NC(C)(C)C)nc(NC(C)(C)C)n2)n1	none
Oc1c(C=Nc2ccccc2Cl)[nH]c2ccccc12	Shiga toxin inh 77, CHX counter 47
O=C1/C(=C/c2ccccc2)Oc2cc(OC(=O)N3CCOCC3)ccc21	CHX counter 19
O=C(CNC(=O)c1ccc([N+](=O)[O-])cc1)c1ccccc1	Shiga toxin inh 94.8, CHX counter 45.9
COC(=O)c1ccc(/C=C/C(=O)c2ccc(OC)c(OC)c2)cc1	none
COc1ccc(C(=O)NCc2ccc(-c3nc4ccccc4s3)cc2)cc1OC	none
O=C(NC(=S)NC1CCCCC1)c1ccc(F)cc1	Shiga toxin inh 117.4, CHX counter 47.6
CC(CC(=O)NCc1ccco1)S(=O)(=O)c1ccc2c(c1)CCN2C(=O)C1CC1 (centres undefined)	none
O=C(Nc1ccc(N2CCCC2)cc1)c1cccc(Cl)c1	Shiga toxin inh 52, CHX counter 25
CCOc1cc(C(=O)OCC(=O)c2cc(C)n(CC3CCCO3)c2C)ccc1OCC(=O)N1CCOCC1 (centres undefined)	Shiga toxin inh 53, CHX counter 32 (no result: NS1 function inh)
O=C1/C(=C\c2cccnc2)CCc2ccccc21	CHX counter 29.4, LmPK inh 15.8µM
CN(C(=O)CSc1nc(-c2ccc(C(C)(C)C)cc2)c(C#N)c(=O)[nH]1)C1CCCCC1	NS1 function inh inconclusive, SARS PLpro yeast inconclusive
COc1ccc(C)cc1NC(=O)Nc1cccc(OCc2cc(=O)n3ccc(C)cc3n2)c1	none (no result: Shiga toxin inh, NS1 function inh, CHX counter, SARS PLpro yeast, LmPK inh)
S=C(Nc1ccc(Oc2ccccc2)cc1)Nc1cccnc1	none (no result: Shiga toxin inh)
CCOC(=O)C1CCN(C(=O)CNC(=O)c2nn(-c3ccc(OC)cc3)c(=O)c3ccccc23)CC1	CHX counter 27
Cc1ccc(C(=O)OC(C)C(=O)Nc2ccc3c(c2)OCO3)c(O)c1 (centres undefined)	none (no result: Shiga toxin inh, NS1 function inh, CHX counter, LmPK inh)
CCCCOCCCN1CC(=O)N2[C@@H](Cc3c([nH]c4ccccc34)C2(C)C)C1=O	none
Cc1ccccc1N1C(=O)c2ccccc2C1Nc1cccnc1 (centres undefined)	none
CC1CCN(C(=O)C2CCN(c3nnc(-n4cccc4)s3)CC2)CC1	none
O=C(O)c1cccc(N/N=C/c2cccnc2)c1	Shiga toxin inh 63, CHX counter 40 (no result: NS1 function inh)
Cc1ccc(Cl)c2sc(N3CCN(C(=O)C4CC4)CC3)nc12	none (no result: Shiga toxin inh, NS1 function inh, CHX counter, SARS PLpro yeast, LmPK inh)
CCc1ccccc1NC(=O)N1CCCC(CCC(=O)N(C)CCc2ccccn2)C1 (centres undefined)	none
Cc1ccccc1C(=O)Nc1cccc(NC(=O)c2ccc(C(C)(C)C)cc2)c1	none (no result: Shiga toxin inh, NS1 function inh, CHX counter, SARS PLpro yeast, LmPK inh)
N/C(=N\OC(=O)C1CCCCC1)c1ccc(Br)cc1	Shiga toxin inh 51, CHX counter 23
O=C(NCCc1csc(-c2ccc(Cl)cc2)n1)c1cccs1	none (no result: Shiga toxin inh, NS1 function inh, CHX counter, SARS PLpro yeast, LmPK inh)
CCOC(=O)C(=O)N(C)c1c(CC)nc2c(OCc3ccccc3)cccn12	none (no result: Shiga toxin inh, NS1 function inh, CHX counter, SARS PLpro yeast, LmPK inh)
COc1ccc(/C=C/C(=O)c2cc3c(cc2N)OCO3)cc1	Shiga toxin inh 80.2, CHX counter 33.0, LmPK inh inconclusive (no result: NS1 function inh)
Cc1ccc(CNC(=O)CS(=O)Cc2nc(-c3ccccc3F)oc2C)cc1 (centres undefined)	none
